Results from a collection of fitness landscapes (doi:10.1016/j.celrep.2020.107928).
Over roughly 81,000 sequences, “one-hybrid fitness for binding parS DNA” has its median near -0.17; the highest 2% begin near 0.51. Shown is part of a subset that was picked to be rich in the highest values.

B1: Caulobacter ParB omega fusion; a variant is named by its letters at X, in order, B8GW30 (parent)
chain: MESVVVGEPGMSEGRRGLGRGLSALLGEVDAAPAQAPGEQLGGSREAPIEILQRNPDQPRRTFREEDLEDLSNSIREKGVLQPILVRPSPDTAGEYQIVAGERAWRAAQRAGLKTVPIMVRELDDLAVLEIGIIENVQRADLNVLEEALSYKVLMEKFERTQENIAQTIGKSXSHVANXMRLLXLPDEVQSYLVSGELTAXHARAIAAAADPVALAKQIIEGGLSVRETEALARKAPNLSAGKSKGGRPPRVKDTDTQALESDLSSVLGLDVSIDHRGSTGTLTITYATLEQLDDLCNRLTRGI

Variants of: B1
Experiment: one-hybrid fitness for binding parS DNA (scaled: cognate 1, non-cognate 0); higher = stronger binding
Details: with parS DNA site
Summary of the method: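 Values were rescaled so that cognate is 1 and non-cognate is 0. Each is a fitness, the log change in a variant's read ratio to wild type from Illumina reads of plasmids before and after selection, with three replicate libraries pooled and variants under 10 reads dropped. Selection of the Caulobacter ParB libraries, four specificity codons randomised, used E. coli USO with a HIS3 reporter, site 19 bp from the promoter, on M9-minus-histidine with 0.1 mM IPTG and 5 mM 3-AT for 48 hours at 37°C.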

Variant	one-hybrid fitness for binding parS DNA
YSYS	≤ 0.2
RRKK	≤ 0.2
RRKF	≤ 0.2
RRVG	0.836
RRKG	0.708
RRVQ	≤ 0.2
RRVR	≤ 0.2
LFLG	≤ 0.2
SWLK	≤ 0.2
PTSL	≤ 0.2
QPAA	≤ 0.2
FRES	≤ 0.2
PPSL	≤ 0.2
SYQW	≤ 0.2
RGDA	0.235
DTNA	≤ 0.2
NTNA	≤ 0.2
RTDA	0.554
RTNA	0.722
WHYV	≤ 0.2
HFVM	≤ 0.2
QFAC	≤ 0.2
RSGK	≤ 0.2
RLGH	0.204
RLGN	0.469

Variant	one-hybrid fitness for binding parS DNA
RPGG	≤ 0.2
RIGG	1.02
RDGG	≤ 0.2
RIGD	≤ 0.2
RCGG	1.01
RSGG	0.998
RLGG	0.995
REGG	0.2
RIGH	0.246
HLHN	≤ 0.2
EVNR	≤ 0.2
RCWR	≤ 0.2
NFVA	≤ 0.2
MAPR	≤ 0.2
YLCV	≤ 0.2
DLKG	≤ 0.2
TWYC	≤ 0.2
TAYD	≤ 0.2
PPTG	≤ 0.2
RQIG	0.805
RQPG	0.514
RQPH	≤ 0.2
RQPD	≤ 0.2
RQIN	0.248
RQIH	≤ 0.2

Variant	one-hybrid fitness for binding parS DNA
LCRT	≤ 0.2
CNIR	≤ 0.2
TNIS	≤ 0.2
ASKM	≤ 0.2
RCDS	1.02
RSND	≤ 0.2
RSDH	≤ 0.2
RCNP	≤ 0.2
RSNS	0.959
RCNS	0.908
RCDP	0.204
RSNH	0.203
RSDP	≤ 0.2
RSDS	0.939
RPNS	≤ 0.2
RPDS	≤ 0.2
FIST	≤ 0.2
SDVE	≤ 0.2
QNER	≤ 0.2
HDLW	≤ 0.2
GHTP	≤ 0.2
IPGC	≤ 0.2
FIPR	≤ 0.2
LDNV	≤ 0.2
RMTC	0.985

Variant	one-hybrid fitness for binding parS DNA
RITY	0.443
RSTC	0.97
RTTQ	≤ 0.2
RITR	≤ 0.2
RMTR	≤ 0.2
RETC	≤ 0.2
RTTC	0.991
RMTP	≤ 0.2
RITC	0.962
RTTN	0.415
RSTQ	≤ 0.2
QHHF	≤ 0.2
PRIV	≤ 0.2
VMLC	≤ 0.2
DQKI	≤ 0.2
NPVG	≤ 0.2
FASY	≤ 0.2
GGAS	≤ 0.2
RHTC	0.946
NRTC	≤ 0.2
RCTC	1
RRTR	≤ 0.2
RHTH	≤ 0.2
RHTY	0.41
RRTC	0.616

Variant	one-hybrid fitness for binding parS DNA
RKTN	0.336
RKTP	≤ 0.2
RKTC	0.793
RPTC	≤ 0.2
RDTC	≤ 0.2
MMQL	≤ 0.2
GRRM	≤ 0.2
RHSV	≤ 0.2
AKSG	≤ 0.2
REHW	≤ 0.2
EAGS	≤ 0.2
KYAG	≤ 0.2
ELVS	≤ 0.2
SVCS	≤ 0.2
LPIR	≤ 0.2
GTYV	≤ 0.2
VEST	≤ 0.2
SGLP	≤ 0.2
CLRH	0.227
RLTN	0.43
RLTM	0.346
NFTC	≤ 0.2
RATC	0.982
RFTC	0.95
RFTN	0.405

Variant	one-hybrid fitness for binding parS DNA
RLTC	1
RATP	≤ 0.2
RATN	0.436
REFP	≤ 0.2
GDAW	≤ 0.2
RNAK	≤ 0.2
RNFK	≤ 0.2
RNAM	0.243
RNAT	0.686
RNFT	0.573
RNFF	≤ 0.2
VNTS	≤ 0.2
NGQK	≤ 0.2
QLDA	≤ 0.2
AVCE	≤ 0.2
APET	≤ 0.2
RRTQ	≤ 0.2
RRTD	≤ 0.2
RRTP	≤ 0.2
RRTN	0.695
RRTS	0.651
RRTH	≤ 0.2
APDT	≤ 0.2
CSER	≤ 0.2
DLWS	≤ 0.2

Variant	one-hybrid fitness for binding parS DNA
MGLC	≤ 0.2
GWAG	≤ 0.2
KEHC	≤ 0.2
REVT	≤ 0.2
RDVT	≤ 0.2
RSVT	0.707
RCVT	0.843
RPVT	≤ 0.2
CVDQ	≤ 0.2
ITTC	≤ 0.2
LKCF	≤ 0.2
HKKY	≤ 0.2
RIIG	0.924
RIPR	≤ 0.2
RIPF	≤ 0.2
RIIY	0.398
RIIH	0.233
RIPG	0.703
DMEL	≤ 0.2
CRVS	≤ 0.2
QASM	≤ 0.2
RYVP	≤ 0.2
RYKF	0.257
RYKG	0.91
RYKQ	≤ 0.2

Variant	one-hybrid fitness for binding parS DNA
RYVG	0.899
RYVD	≤ 0.2
VKQG	≤ 0.2
RVVF	0.22
RVVK	≤ 0.2
RVVG	0.942
RVKQ	≤ 0.2
RVKM	0.393
RVKG	0.941
QSVI	≤ 0.2
DCRY	≤ 0.2
LYRG	≤ 0.2
QLEI	≤ 0.2
RRNS	0.646
RRNH	0.256
RRDD	≤ 0.2
RRDN	0.257
RRNP	≤ 0.2
RRDS	0.743
RRDP	≤ 0.2
RRND	≤ 0.2
RRNN	0.811
MPNM	≤ 0.2
LHPH	≤ 0.2
GDDG	≤ 0.2

Variant	one-hybrid fitness for binding parS DNA
QSME	≤ 0.2
ACRS	≤ 0.2
SHIK	≤ 0.2
VLLG	≤ 0.2
RFNS	0.984
RFNH	≤ 0.2
RFDS	0.954
RFDN	0.354
RFDP	≤ 0.2
RFND	≤ 0.2
RMAW	0.235
WGKS	≤ 0.2
RQTE	≤ 0.2
NRHC	≤ 0.2
RRYT	0.604
RRYF	≤ 0.2
RRRK	≤ 0.2
RRYQ	≤ 0.2
RRRT	0.597
RRDK	≤ 0.2
RRRR	≤ 0.2
RRDT	0.648
RRSQ	≤ 0.2
RRDF	≤ 0.2
RRSK	≤ 0.2

Variant	one-hybrid fitness for binding parS DNA
RRST	0.54
SYQG	≤ 0.2
LIRC	≤ 0.2
MILL	≤ 0.2
PRDA	≤ 0.2
YSLD	≤ 0.2
WHRF	≤ 0.2
RRWT	0.682
RRGM	0.391
RRLT	0.623
RRCT	0.587
RRGK	≤ 0.2
RRWR	≤ 0.2
RRLM	≤ 0.2
RRWM	≤ 0.2
RRLQ	≤ 0.2
RRGT	0.566
RRCK	≤ 0.2
RRCQ	≤ 0.2
SPPK	≤ 0.2
RSIQ	≤ 0.2
YRAT	≤ 0.2
EFSC	≤ 0.2
DTGT	≤ 0.2
LRWE	≤ 0.2

Variant	one-hybrid fitness for binding parS DNA
AHLK	≤ 0.2
MITC	≤ 0.2
RRPK	≤ 0.2
LTLY	≤ 0.2
RRHR	≤ 0.2
RRQT	0.551
DRHT	≤ 0.2
RRQK	≤ 0.2
RRNK	≤ 0.2
RRQF	≤ 0.2
RRNR	≤ 0.2
RRNT	0.565
RRHT	0.593
HISY	≤ 0.2
PLCG	≤ 0.2
KSHC	≤ 0.2
TRTL	≤ 0.2
QHPL	≤ 0.2
TQMA	≤ 0.2
LYGV	≤ 0.2
STLG	≤ 0.2
RMAY	0.436
RMFF	0.206
RMAT	0.913
RMFM	0.369

Variant	one-hybrid fitness for binding parS DNA
RMAQ	≤ 0.2
RMFT	0.882
VYHP	≤ 0.2
HINR	≤ 0.2
PLDY	≤ 0.2
PNDH	≤ 0.2
RVKS	0.831
RVKP	≤ 0.2
RVKH	≤ 0.2
RVVD	≤ 0.2
RVVN	0.41
RVVS	1.03
EWSG	≤ 0.2
QKNH	≤ 0.2
APDA	≤ 0.2
PFGA	≤ 0.2
RWGA	0.386
ETGA	≤ 0.2
DFGA	≤ 0.2
RCGA	0.653
RFGA	0.531
RTGA	0.679
RMGA	0.573
DTGA	≤ 0.2
DMGA	≤ 0.2

Variant	one-hybrid fitness for binding parS DNA
RPGA	≤ 0.2
NTKT	≤ 0.2
QYPA	≤ 0.2
WNKI	≤ 0.2
RAGA	0.595
RHGA	0.546
DAGA	≤ 0.2
REGA	≤ 0.2
NLGA	≤ 0.2
DLGA	≤ 0.2
RSGA	0.597
RLGA	0.617
RNGA	0.496
